Data reported in PubChem BioAssay (NCI).
Compounds without any hit were thinned out: in the full panel of roughly 79,000, 15% have a hit. A number with no mark means an inactive call. The source made the active and inactive calls. No stated cut-off is given here; in the data, active means growth inhibition above about 70%; inactive means the rest.

Tests used:
[1] = NCI Yeast Anticancer Drug Screen. Data for the rad50 strain (AID 155);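 further: 0% = growth of vehicle-only cultures of the same strain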; details: S. cerevisiae rad50 strain growth inhibition, hits give high values
Outline: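 DNA repair mutant yeast, compound exposure, growth read-out; inhibition is taken relative to vehicle.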

[2] = NCI Yeast Anticancer Drug Screen. Data for the mec2-1 strain (AID 157); details: S. cerevisiae mec2-1 strain, hits give high values
Outline: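 Growth inhibition is read against vehicle-treated controls after compound exposure of the mec2-1 yeast strain, which is defective in DNA damage repair or cell cycle control.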

[3] = NCI Yeast Anticancer Drug Screen. Data for the sgs1 mgt1 strain (AID 161);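 further: 0% = growth of cultures given vehicle only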; details: S. cerevisiae sgs1 mgt1 strain, hits give high values
Outline: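 Compounds are added to genetically altered yeast, and growth is compared with cultures given vehicle alone to give percent inhibition.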

[4] = NCI Yeast Anticancer Drug Screen. Data for the cln2 rad14 strain (AID 165);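 further: 0% = growth equal to vehicle treated cultures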; details: S. cerevisiae cln2 rad14 strain, hits give high values
Outline: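 Growth inhibition, relative to vehicle-treated controls, is the read-out. The test organism is a yeast strain with defined genetic alterations, cln2 rad14.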

[5] = NCI Yeast Anticancer Drug Screen. Data for the bub3 strain (AID 167); details: S. cerevisiae bub3 mutant strain, hits give high values
Outline: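 In this screen, a yeast mutant lacking normal mitotic checkpoint function is challenged with compound. Relative growth versus vehicle gives the inhibition value.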

[6] = NCI Yeast Anticancer Drug Screen. Data for the mlh1 rad18 strain (AID 175); details: S. cerevisiae mlh1 rad18 strain growth inhibition, hits give high values
Outline: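 Cells of a genetically altered yeast strain, deficient in DNA damage repair, were treated with compound. Their growth was then compared with that of vehicle-treated cultures to give inhibition.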

[7] = at 5.0 µM (retest, dose inferred, filed as 0.5)
[8] = at 50.0 µM (retest, dose inferred, filed as 5.0)

SMILES | growth inhibition [1, 7] [%] | growth inhibition [1, 8] | growth inhibition ([1]; at 50.0 µM) | growth inhibition [2, 7] [%] | growth inhibition [2, 8] | growth inhibition ([2]; at 50.0 µM) | growth inhibition [3, 7] [%] | growth inhibition [3, 8] | growth inhibition ([3]; at 50.0 µM) | growth inhibition [4, 7] [%] | growth inhibition [4, 8] | growth inhibition ([4]; at 50.0 µM) | growth inhibition [5, 7] [%] | growth inhibition [5, 8] | growth inhibition ([5]; at 50.0 µM) | growth inhibition [6, 7] [%] | growth inhibition [6, 8] | growth inhibition ([6]; at 50.0 µM)
CC(C)c1cc([N+](=O)[O-])cc([N+](=O)[O-])c1O | 9 | 88% (active) | 82.4% (active) | -20 | 90% (active) | 62.1% | 1 | 87% (active) | 86.1% (active) | 8 | 82% (active) | 58% | -4 | 85% (active) | 55.5% | 6 | 90% (active) | 80.7% (active)
ClC(CN1CCCCC1)C(Cl)c1ccccc1 (stereo not drawn) | 6 | 28% | 46.6% | 2 | 21% | 4.8% | 5 | 53% | 62% | 7 | 37% | 53% | 6 | 58% | 51.9% | 16 | 57% | 35.1%
O=P1(N2CCOCC2)OC(c2ccccc2)=CCN1c1ccccc1 (stereo not drawn) | 3 | 4% | -0.15% | -1 | -1% | 47.1% | 5 | 81% (active) | 24.6% | -1 | -2% | 39% | 3 | 25% | 10.3% | -1 | 3% | -3.45%
Sc1ccccc1.[Ag] | 27 | 97% (active) | 98.5% (active) | 58 | 99% (active) | 98.8% (active) | 49 | 98% (active) | 99% (active) | 20 | 97% (active) | 98.1% (active) | 56 | 97% (active) | 97.9% (active) | 49 | 97% (active) | 98.3% (active)
CCOP(=O)(OCC)/C(C#N)=C/c1cccc(F)c1 | -9 | 45% | 73.8% (active) | -11 | 23% | 59.3% | -2 | 36% | 64.8% | 17 | 33% | 25.4% | -12 | 56% | 51.1% | -1 | 69% | 68.9%
Sc1nc2ccccc2s1.Sc1nc2ccccc2s1.Sc1nc2ccccc2s1.Sc1nc2ccccc2s1.[Cl][Rh][Cl] | 20 | 95% (active) | 95.7% (active) | 12 | 96% (active) | 98.5% (active) | 38 | 97% (active) | 93.3% (active) | 0 | 94% (active) | 97.1% (active) | 31 | 97% (active) | 96.8% (active) | 43 | 96% (active) | 97.7% (active)
